# Source: the supplement of paper PMC10849652
# The full data set covers some 8,800 targets. This sample favours those with a hit. About 0.5% of all pairs of compound and target were hits. A number with no mark means an inactive call.
# How the values were obtained:
# Test in all cases: log2 fold change, soluble protein after heating vs DMSO (PISA); higher = thermal stabilisation; K562 lysate, 10 uM; active = over 0.2 and 3.5 SD of the protein, either way, in both replicates (recomputed)
# alvocidib = compound: CN1CC[C@H](c2c(O)cc(O)c3c(=O)cc(-c4ccccc4Cl)oc23)[C@H](O)C1 [alvocidib]
# Method in brief: (§1)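 Values give the log-two fold change in thermal stability against solvent controls, from duplicates. Crude K562 extract at 1 mg/mL protein, made by dounce homogenisation in PBS pH 7.4 with 1 mM MgCl2, was treated with 10 μM compound for 30 min. After 3 min heating across 48°C-58°C, aliquots were pooled, adjusted to 0.5% NP-40 at 4°C and centrifuged at 21,000xg for 90 min. The supernatant was measured by TMTpro 16plex LC-MS/MS with channel sums equalised.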
# Tubastatin A = compound: CN1CCc2c(c3ccccc3n2Cc2ccc(C(=O)NO)cc2)C1 [Tubastatin A]
# Method in brief: as §1
# [1] = compound: CNC(=O)C1=CC=CC=C1NC2=NC(=NC=C2Cl)NC3=C(C=C(C=C3)N4CCOCC4)OC
# Method in brief: as §1
# defactinib = compound: CNC(=O)c1ccc(Nc2ncc(C(F)(F)F)c(NCc3nccnc3N(C)S(C)(=O)=O)n2)cc1 [defactinib]
# Method in brief: as §1
# [2] = compound: CNc1nc(-c2ccc3c(N)n[nH]c3c2)cc(N2C[C@@H](C(=O)NC3CCCCC3)CC[C@H]2C)n1
# Method in brief: as §1
# encorafenib = compound: COC(=O)N[C@@H](C)CNc1nccc(-c2cn(C(C)C)nc2-c2cc(Cl)cc(NS(C)(=O)=O)c2F)n1 [encorafenib]
# Method in brief: as §1
# [3] = compound: COC(=O)[C@H](CCSC)NC(=O)C1=C(C=C(C=C1)NC[C@H](CS)N)C2=CC=CC=C2
# Method in brief: as §1
# alisertib = compound: COc1cc(Nc2ncc3c(n2)-c2ccc(Cl)cc2C(c2c(F)cccc2OC)=NC3)ccc1C(=O)O [alisertib]
# Method in brief: as §1
# [4] = compound: COc1cc2nc(-c3cc(F)ccc3O)nc(N[C@@H]3CNC[C@H]3C(C)(C)O)c2cc1OC
# Method in brief: as §1
# gefitinib = compound: COc1cc2ncnc(Nc3ccc(F)c(Cl)c3)c2cc1OCCCN1CCOCC1 [gefitinib]
# Method in brief: as §1
# lapatinib = compound: CS(=O)(=O)CCNCc1ccc(-c2ccc3ncnc(Nc4ccc(OCc5cccc(F)c5)c(Cl)c4)c3c2)o1 [lapatinib]
# Method in brief: as §1
# pictilisib = compound: CS(=O)(=O)N1CCN(Cc2cc3nc(-c4cccc5[nH]ncc45)nc(N4CCOCC4)c3s2)CC1 [pictilisib]
# Method in brief: as §1
# crizotinib = compound: C[C@@H](Oc1cc(-c2cnn(C3CCNCC3)c2)cnc1N)c1c(Cl)ccc(F)c1Cl [crizotinib]
# Method in brief: as §1
# [5] = compound: C[C@H](C1=CC=C(C=C1)C(=O)NC2=C3C=CNC3=NC=C2)N
# Method in brief: as §1
# duvelisib = compound: C[C@H](Nc1ncnc2nc[nH]c12)c1cc2cccc(Cl)c2c(=O)n1-c1ccccc1 [duvelisib]
# Method in brief: as §1
# gandotinib = compound: Cc1cc(Nc2cc(CN3CCOCC3)c3nc(C)c(Cc4ccc(Cl)cc4F)n3n2)n[nH]1 [gandotinib]
# Method in brief: as §1
# tozasertib = compound: Cc1cc(Nc2cc(N3CCN(C)CC3)nc(Sc3ccc(NC(=O)C4CC4)cc3)n2)n[nH]1 [tozasertib]
# Method in brief: as §1
# doramapimod = compound: Cc1ccc(-n2nc(C(C)(C)C)cc2NC(=O)Nc2ccc(OCCN3CCOCC3)c3ccccc23)cc1 [doramapimod]
# Method in brief: as §1
# bafetinib = compound: Cc1ccc(NC(=O)c2ccc(CN3CC[C@H](N(C)C)C3)c(C(F)(F)F)c2)cc1Nc1nccc(-c2cncnc2)n1 [bafetinib]
# Method in brief: as §1
# [6] = compound: Cc1cccc(CC(=O)N2CCc3c2ccc(-c2cn(C)c4ncnc(N)c24)c3F)n1
# Method in brief: as §1
# UniProt P07814, sequence (P07814 whole entry, looked up): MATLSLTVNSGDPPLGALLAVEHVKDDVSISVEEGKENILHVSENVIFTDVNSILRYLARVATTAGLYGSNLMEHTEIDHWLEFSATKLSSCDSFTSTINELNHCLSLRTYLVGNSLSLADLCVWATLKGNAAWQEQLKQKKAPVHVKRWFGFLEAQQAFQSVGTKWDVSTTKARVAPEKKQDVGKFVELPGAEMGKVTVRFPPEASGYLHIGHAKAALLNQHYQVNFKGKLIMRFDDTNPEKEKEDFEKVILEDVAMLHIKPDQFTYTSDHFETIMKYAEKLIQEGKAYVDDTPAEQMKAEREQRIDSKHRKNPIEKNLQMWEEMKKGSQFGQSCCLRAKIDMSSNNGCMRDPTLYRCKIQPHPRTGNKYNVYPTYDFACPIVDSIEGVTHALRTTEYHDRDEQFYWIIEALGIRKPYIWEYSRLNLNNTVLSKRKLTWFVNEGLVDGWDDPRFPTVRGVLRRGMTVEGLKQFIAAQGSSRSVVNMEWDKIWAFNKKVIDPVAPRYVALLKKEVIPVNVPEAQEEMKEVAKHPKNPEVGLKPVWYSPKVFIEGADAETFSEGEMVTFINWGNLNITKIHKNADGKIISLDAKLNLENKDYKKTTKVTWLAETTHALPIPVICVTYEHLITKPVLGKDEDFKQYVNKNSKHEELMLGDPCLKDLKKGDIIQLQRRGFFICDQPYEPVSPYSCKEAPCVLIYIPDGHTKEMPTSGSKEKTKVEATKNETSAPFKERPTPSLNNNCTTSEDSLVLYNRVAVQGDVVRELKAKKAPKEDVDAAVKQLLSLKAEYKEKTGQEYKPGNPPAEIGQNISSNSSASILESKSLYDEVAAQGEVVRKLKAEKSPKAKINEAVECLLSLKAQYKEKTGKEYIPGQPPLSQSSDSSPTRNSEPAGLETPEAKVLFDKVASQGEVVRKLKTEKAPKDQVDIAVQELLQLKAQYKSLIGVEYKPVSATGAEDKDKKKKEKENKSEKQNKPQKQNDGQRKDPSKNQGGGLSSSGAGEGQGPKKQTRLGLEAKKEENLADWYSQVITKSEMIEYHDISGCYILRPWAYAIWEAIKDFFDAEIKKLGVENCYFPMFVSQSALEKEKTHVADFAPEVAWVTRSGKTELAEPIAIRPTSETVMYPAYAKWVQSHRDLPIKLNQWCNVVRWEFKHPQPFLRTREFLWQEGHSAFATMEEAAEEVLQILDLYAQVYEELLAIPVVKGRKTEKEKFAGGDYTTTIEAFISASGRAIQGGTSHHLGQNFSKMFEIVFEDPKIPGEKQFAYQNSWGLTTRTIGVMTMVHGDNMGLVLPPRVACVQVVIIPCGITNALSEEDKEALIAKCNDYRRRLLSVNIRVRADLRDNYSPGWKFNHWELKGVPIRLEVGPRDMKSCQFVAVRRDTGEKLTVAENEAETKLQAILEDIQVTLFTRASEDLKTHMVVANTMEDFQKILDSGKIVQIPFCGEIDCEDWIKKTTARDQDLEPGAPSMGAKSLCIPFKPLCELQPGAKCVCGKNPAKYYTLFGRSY
# UniProt Q9BPY3, sequence (Q9BPY3 whole entry, looked up): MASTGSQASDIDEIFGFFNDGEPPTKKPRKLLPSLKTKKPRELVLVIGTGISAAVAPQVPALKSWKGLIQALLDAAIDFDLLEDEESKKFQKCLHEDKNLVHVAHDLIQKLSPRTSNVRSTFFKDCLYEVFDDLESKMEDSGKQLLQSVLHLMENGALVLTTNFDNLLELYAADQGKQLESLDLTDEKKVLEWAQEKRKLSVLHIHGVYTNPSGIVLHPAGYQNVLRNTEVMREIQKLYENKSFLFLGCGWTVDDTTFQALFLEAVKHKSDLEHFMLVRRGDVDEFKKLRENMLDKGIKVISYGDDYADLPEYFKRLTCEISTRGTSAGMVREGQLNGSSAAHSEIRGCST
# UniProt Q9UK97, sequence (Q9UK97 whole entry, looked up): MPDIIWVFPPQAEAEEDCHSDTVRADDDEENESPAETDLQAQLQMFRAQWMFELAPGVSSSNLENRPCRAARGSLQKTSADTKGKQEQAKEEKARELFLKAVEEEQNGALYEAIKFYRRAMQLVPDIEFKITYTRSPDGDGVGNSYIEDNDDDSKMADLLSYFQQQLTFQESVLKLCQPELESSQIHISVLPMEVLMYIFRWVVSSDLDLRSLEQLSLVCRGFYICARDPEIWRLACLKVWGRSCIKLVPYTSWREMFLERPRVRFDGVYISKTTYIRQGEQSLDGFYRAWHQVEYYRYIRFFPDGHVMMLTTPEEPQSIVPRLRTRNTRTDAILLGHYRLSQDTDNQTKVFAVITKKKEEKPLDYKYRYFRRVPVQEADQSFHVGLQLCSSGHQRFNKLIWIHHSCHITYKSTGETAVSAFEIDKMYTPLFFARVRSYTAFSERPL
# UniProt Q13347, sequence (Q13347 whole entry, looked up): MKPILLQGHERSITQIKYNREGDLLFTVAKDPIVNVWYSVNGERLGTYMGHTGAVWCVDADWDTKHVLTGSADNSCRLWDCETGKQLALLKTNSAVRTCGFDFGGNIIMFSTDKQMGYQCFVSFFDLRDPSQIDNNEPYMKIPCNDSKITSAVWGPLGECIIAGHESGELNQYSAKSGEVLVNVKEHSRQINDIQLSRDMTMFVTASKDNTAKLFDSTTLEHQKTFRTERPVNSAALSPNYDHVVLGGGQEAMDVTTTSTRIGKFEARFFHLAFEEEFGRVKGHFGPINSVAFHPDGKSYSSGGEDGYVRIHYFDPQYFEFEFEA
# UniProt O14526, sequence (O14526 whole entry, looked up): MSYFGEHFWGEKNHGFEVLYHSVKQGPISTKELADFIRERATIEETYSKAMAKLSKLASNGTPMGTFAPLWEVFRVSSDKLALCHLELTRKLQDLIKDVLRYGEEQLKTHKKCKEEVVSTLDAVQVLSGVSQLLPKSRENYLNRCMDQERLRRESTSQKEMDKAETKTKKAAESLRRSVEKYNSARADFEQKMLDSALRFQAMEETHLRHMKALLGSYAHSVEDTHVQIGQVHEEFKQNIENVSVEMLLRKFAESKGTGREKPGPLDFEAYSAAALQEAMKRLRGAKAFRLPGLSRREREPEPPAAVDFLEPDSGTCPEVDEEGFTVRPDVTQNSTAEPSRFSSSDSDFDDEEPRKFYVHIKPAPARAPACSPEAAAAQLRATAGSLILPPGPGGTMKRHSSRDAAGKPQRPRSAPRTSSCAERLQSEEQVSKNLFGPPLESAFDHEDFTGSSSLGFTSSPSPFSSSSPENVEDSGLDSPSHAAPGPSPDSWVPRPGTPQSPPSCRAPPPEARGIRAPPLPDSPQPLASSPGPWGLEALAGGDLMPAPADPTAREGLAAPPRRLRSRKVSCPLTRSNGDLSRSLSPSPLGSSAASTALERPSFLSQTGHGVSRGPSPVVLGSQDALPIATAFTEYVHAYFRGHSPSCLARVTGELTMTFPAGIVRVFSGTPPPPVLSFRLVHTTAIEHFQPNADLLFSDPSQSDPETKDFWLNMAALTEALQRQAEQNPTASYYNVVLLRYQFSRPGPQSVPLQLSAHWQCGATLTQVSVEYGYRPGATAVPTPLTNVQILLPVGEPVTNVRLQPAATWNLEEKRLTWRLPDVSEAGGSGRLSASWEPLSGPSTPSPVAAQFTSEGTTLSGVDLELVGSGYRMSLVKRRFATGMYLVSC
# UniProt Q96G46, sequence (Q96G46 whole entry, looked up): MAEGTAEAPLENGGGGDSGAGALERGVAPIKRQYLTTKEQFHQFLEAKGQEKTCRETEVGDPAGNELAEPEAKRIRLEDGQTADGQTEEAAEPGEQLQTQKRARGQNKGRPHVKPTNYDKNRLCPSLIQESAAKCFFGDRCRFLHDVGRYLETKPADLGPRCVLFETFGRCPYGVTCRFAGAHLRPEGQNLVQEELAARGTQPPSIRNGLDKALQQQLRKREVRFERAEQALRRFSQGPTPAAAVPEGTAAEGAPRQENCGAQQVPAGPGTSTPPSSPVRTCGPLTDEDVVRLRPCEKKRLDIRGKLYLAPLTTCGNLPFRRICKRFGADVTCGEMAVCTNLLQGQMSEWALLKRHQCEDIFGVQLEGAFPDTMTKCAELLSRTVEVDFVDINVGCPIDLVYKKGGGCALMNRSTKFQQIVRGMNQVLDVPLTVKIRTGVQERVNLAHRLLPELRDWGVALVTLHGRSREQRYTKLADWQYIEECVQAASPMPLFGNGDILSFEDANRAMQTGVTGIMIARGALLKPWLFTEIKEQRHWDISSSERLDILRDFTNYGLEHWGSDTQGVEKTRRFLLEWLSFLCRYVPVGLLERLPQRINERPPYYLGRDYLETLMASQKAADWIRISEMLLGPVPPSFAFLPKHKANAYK
# UniProt Q86YP4, sequence (Q86YP4 whole entry, looked up): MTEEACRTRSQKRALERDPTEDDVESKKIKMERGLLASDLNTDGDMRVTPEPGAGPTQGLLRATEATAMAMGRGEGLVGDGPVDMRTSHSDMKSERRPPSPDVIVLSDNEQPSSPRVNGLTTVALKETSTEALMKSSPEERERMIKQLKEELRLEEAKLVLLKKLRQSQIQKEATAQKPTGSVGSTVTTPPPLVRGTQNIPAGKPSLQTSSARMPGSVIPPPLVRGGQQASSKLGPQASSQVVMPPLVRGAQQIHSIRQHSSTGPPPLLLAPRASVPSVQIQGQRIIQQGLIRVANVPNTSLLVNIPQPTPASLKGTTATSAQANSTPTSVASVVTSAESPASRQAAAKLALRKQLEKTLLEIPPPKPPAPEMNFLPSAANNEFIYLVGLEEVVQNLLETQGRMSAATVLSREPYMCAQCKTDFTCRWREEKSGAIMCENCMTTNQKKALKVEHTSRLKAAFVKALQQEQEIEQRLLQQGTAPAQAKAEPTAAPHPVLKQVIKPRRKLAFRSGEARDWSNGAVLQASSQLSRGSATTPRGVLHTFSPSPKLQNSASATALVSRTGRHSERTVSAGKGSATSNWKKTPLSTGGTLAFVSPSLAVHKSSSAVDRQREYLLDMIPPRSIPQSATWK
Target,log2 fold change (alvocidib),log2 fold change (Tubastatin A),log2 fold change [1],log2 fold change (defactinib),log2 fold change [2],log2 fold change (encorafenib),log2 fold change [3],log2 fold change (alisertib),log2 fold change [4],log2 fold change (gefitinib),log2 fold change (lapatinib),log2 fold change (pictilisib),log2 fold change (crizotinib),log2 fold change [5],log2 fold change (duvelisib),log2 fold change (gandotinib),log2 fold change (tozasertib),log2 fold change (doramapimod),log2 fold change (bafetinib),log2 fold change [6]
FBXO9 (UniProt Q9UK97),0.099,-0.006,-0.015,0.104,0.037,0.078,-0.042,-0.011,-0.402 (active),0.04,-0.334,-0.107,-0.023,0.08,-0.012,-0.141,0.041,0.044,0,-0.104
FCHO1 (UniProt O14526),0.027,-0.188,0.038,0.039,0.038,0.009,0.076,0.009,-0.021,0.003,-0.034,0.027,-0.072,-0.061,-0.025,-0.027,0.027,-0.039,-0.141,0.058
FAM118B (UniProt Q9BPY3),-0.023,-0.058,-0.002,0.037,-0.009,0.026,-0.048,-0.011,-0.043,0.016,0.022,-0.013,-0.093,-0.022,0.045,-0.044,-0.008,0.048,0.008,0.037
EIF3I (UniProt Q13347),0.034,-0.126,0.01,0.002,-0.043,-0.018,0.156,0.003,0.009,-0.03,-0.009,-0.015,-0.004,-0.003,-0.009,-0.022,0.008,0.029,-0.052,0.01
EPRS (UniProt P07814),0.012,-0.11,0.002,0.003,-0.015,-0.004,0.107,0.015,-0.01,-0.032,-0.005,0.006,-0.042,0.015,0.031,-0.069,0.012,0.02,0.003,0.019
DUS3L (UniProt Q96G46),0.076,-0.065,-0.012,-0.023,0.001,0.091,-0.024,-0.02,0.036,-0.005,-0.009,-0.02,-0.027,0.202,-0.022,-0.081,0.009,-0.018,0.093,-0.097
GATAD2A isoform 3 (UniProt Q86YP4),-0.028,-0.045,0.015,0,0.025,0.005,0.072,0.006,0.01,-0.023,-0.012,-0.031,-0.011,-0.031,-0.037,0.016,-0.009,0.026,0.001,0.061
ESPL1 (UniProt Q14674),0.044,-0.023,0.129,-0.188,0.053,0.101,-0.013,0.004,-0.233,-0.009,0.053,0.07,-0.015,0.027,-0.011,0.026,0.024,-0.044,-0.077,0.057
